# Test results: PubChem BioAssay (NCI)
# Compounds without any hit were thinned out: in the full panel of roughly 83,000, 20% have a hit.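 Interpretation: 100, growth as untreated; towards 0, rising growth inhibition; 0, no net growth; 0 to -100, cell death. Compounds scoring below 10 were considered active.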 Values without a mark were called inactive. Activity calls are given as the source filed them.
# Columns and labels:
# Assay in all cases: NCI-60 one-dose screen, 48 h (100 = growth as untreated, 0 = no growth, -100 = all killed)
# Details in all cases: 10 µM unless noted
# BT-549 breast = system: BT-549 breast
# MDA-MB-435 melanoma = system: MDA-MB-435 melanoma
# SW-620 colon = system: SW-620 colon
# MCF7 breast = system: MCF7 breast
# HCT-116 colon = system: HCT-116 colon
# HCC-2998 colon = system: HCC-2998 colon
# KM12 colon = system: KM12 colon
Compound,growth (BT-549 breast),growth (MDA-MB-435 melanoma),growth (SW-620 colon),growth (MCF7 breast),growth (HCT-116 colon),growth (HCC-2998 colon),growth (KM12 colon)
N#Cc1cnc2cc(OC[C@H](O)CO)c(NC(=O)CC3CSSC3)cc2c1Nc1ccc(OCc2cccc(F)c2)c(Cl)c1,-62.2% (active),-82.7% (active),-70.8% (active),-69.2% (active),-42.8% (active),-81.9% (active),-81.8% (active)
COc1cc(OC)c2sc(-c3ccc(-n4cncc4-c4ccc(N)cc4)cc3)nc2c1,82.4%,62.9%,91.2%,63.4%,70.2%,96.2%,64.1%
c1cnc2ccc3ncccc3c2c1,108%,129%,100%,92%,95.7%,124%,110%
Cc1cc(CC(=O)O)n(C)c1C(=O)c1ccc(Cl)cc1,101%,106%,103%,120%,102%,108%,105%
Cc1cc(NC(=O)c2ccc(N)cc2)ccc1N=Nc1ccc2c(O)c(N=Nc3ccc(Cl)c(S(=O)(=O)O)c3)c(S(=O)(=O)O)cc2c1,102%,95.5%,92.6%,80.1%,71.5%,73.1%,90%
Nc1ccc(S(=O)(=O)Nc2ncccn2)cc1,119%,108%,105%,101%,113%,104%,108%
CC(=O)Oc1c(C)c(OC(C)=O)c2c(c1C(C)=O)OC1CC(=O)C(C(C)=O)=C(O)C21C (stereo unspecified),90.4%,105%,105%,97%,100%,102%,105%
Cn1cc(-c2csc(-c3cn(C)c4ncccc34)n2)c2cc(F)cnc21,85.7%,8.5% (active),61.7%,58%,72.5%,77.3%,60.7%
C[n+]1ccc(C#N)c2ccccc21,102%,95.8%,90.6%,87.5%,80%,114%,100%
COc1ccc2c(c1)C(=O)c1c-2c(OCCCN(C)C)nc2cc(Br)ccc12,89.7%,90.2%,35.7%,18.5%,56.8%,69.6%,69.7%
Cn1c(=O)c2c(nc(Br)n2CCC(=O)Nc2ccc(F)cc2)n(C)c1=O,91.8%,108%,103%,100%,85.5%,103%,107%
N#Cc1c(N2CCOCC2)nc2sc3cc(Cl)ccc3n2c1=N,129%,114%,98.3%,74.7%,103%,122%,82.3%
C=C(C)[C@@H]1C[C@H](O)Cc2cc(Cl)cc(Cl)c2N1,105%,105%,105%,103%,99.5%,105%,107%
Cc1nn(-c2ccccc2)c(Cl)c1C(CC(=O)c1ccc(Cl)cc1)CC(=O)c1ccc(Cl)cc1,85.6%,90.9%,96.4%,92.7%,75.4%,99.1%,86.1%
COc1ccc(CCN2CCCN3C2=Nc2ccccc2S3(=O)=O)cc1,50.2%,-5.64% (active),28%,19.3%,17.4%,21.7%,25.8%
Cc1cc(C(C)(C)C)cc(C)c1CC1=NCCN1,98.3%,100%,108%,113%,112%,96.4%,103%
COc1ccc2c(c1)nc(N)c1c3cc(OC)c(OC)cc3cn21,79.8%,-26.7% (active),34.5%,17.5%,27.7%,54.5%,26.9%
COc1ccc2c(c1)C(=O)/C(=C/c1cccc(OCC(=O)c3ccccc3)c1)CC2,39.2%,41.1%,66%,48.7%,72.1%,96.4%,91.5%
CC(C)COCC(CN(Cc1ccccc1)c1ccccc1)N1CCCC1 (stereo unspecified),62.2%,72.4%,70.1%,45.8%,36.7%,44.8%,56.2%
CCOC(=O)C1=C(C)N2C(=NC3=C(CCC/C3=C\c3ccc(Cl)cc3)C2c2ccc(Cl)cc2)S1 (stereo unspecified),-44.5% (active),-14% (active),-59.8% (active),-43.7% (active),-100% (active),-100% (active),-73.3% (active)
COc1ccc2[nH]cc(/C=C3/C(=O)Nc4ccc(Cl)cc43)c2c1,40.9%,22.9%,53.7%,40.7%,13.5%,43.9%,3.07% (active)
COc1ccc(OC)c(/C=C/c2nc(=S)n(-c3ccc(Cl)cc3)[nH]2)c1,67.2%,-10.3% (active),50.4%,32%,29.6%,45.6%,40.9%
COc1ccc(-c2cc(Cc3cccs3)c(=O)n(Cn3ccc4ccccc43)n2)cc1,116%,90.8%,114%,95.2%,106%,107%,110%
